sEH inhibitor = soluble epoxide hydrolase inhibitors, primary screen, biochemical, human sEH | actives 0.34% (n = 91,000) | recombinant human sEH enzymatic activity assay | inhibition, % at 2 µM | Bifunctional epoxide hydrolase 2 (Homo sapiens), P34913; in the data active means inhibition above about 80%
Target sequence (P34913 whole entry, looked up): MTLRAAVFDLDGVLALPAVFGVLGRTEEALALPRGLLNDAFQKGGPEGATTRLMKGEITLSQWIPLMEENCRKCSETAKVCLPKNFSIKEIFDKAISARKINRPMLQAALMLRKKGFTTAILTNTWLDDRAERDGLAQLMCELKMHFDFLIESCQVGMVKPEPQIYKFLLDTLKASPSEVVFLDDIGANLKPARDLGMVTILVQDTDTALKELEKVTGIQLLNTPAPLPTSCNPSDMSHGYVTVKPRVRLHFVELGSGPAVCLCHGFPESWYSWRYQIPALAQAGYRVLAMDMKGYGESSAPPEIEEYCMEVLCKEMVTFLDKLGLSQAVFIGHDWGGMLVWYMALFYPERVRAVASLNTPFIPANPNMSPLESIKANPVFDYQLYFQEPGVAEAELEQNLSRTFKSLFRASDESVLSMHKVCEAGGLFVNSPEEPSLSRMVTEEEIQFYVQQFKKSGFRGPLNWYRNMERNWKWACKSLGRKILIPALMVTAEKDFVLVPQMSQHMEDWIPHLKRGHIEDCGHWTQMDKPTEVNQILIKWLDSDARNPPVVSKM
CYP2C19 activ = human CYP2C19 activators, primary screen, biochemical, luminescence | activation factor at 5 µM | Cytochrome P450 2C19 (Homo sapiens), P33261 | 96,000 tested, under 10 active | recombinant CYP2C19, luciferin-H EGE luminescence; hits give high values; 0 = fully inhibited enzyme, 1 = untreated enzyme;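 active means activation factor of at least 2 at 5 µM in the primary screen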
CYP2C19 inh = blockers of cytochrome P450 2C19 activity – biochemical, luminescence, ADME assay, primary screen | P33261 | CYP2C19 Supersomes, luciferin-H EGE luminescence, 30 min | actives 21% (n = 96,000) | inhibition, % at 5 µM | AID 778, 2007;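 active means CYP2C19 inhibition above a set limit at 5 µM in the primary screen, cut at about 50% in these data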
CYP2C9 act = human CYP2C9 activators, primary screen, biochemical, luminescence | Cytochrome P450 2C9 (Homo sapiens), P11712 | recombinant CYP2C9, luciferin-H conversion; hits give high values; factor 1 = untreated enzyme, 0 = blocked | activation factor at 5 µM | actives 1.4% (n = 96,000) | AID 1024, 2008;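 active means activation factor of 2 or more for CYP2C9 at a 5 µM dose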
CYP2C9 inhib = blockers of cytochrome P450 2C9 activity – biochemical, luminescence, ADME assay, primary screen | P11712 | CYP2C9 Supersomes, luciferin-H conversion | inhibition, % at 5 µM | actives 20% (n = 96,000) | AID 777, 2007;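 active means blocking of liver enzyme CYP2C9 beyond about 50% at 5 µM, limit read from the data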
sEH act = soluble epoxide hydrolase activators, primary screen, biochemical, human sEH; Bifunctional epoxide hydrolase 2 (Homo sapiens), P34913; purified human sEH enzymatic activity, activator screen; activation, % at 2 µM; actives 0.04% (n = 91,000); in the data active means activation above about 37%
Each line names hits and unclear results; the compound was inactive in the other large screens. Hits are enriched below; roughly 27% of the tested compounds scored in any of these assays.

Cc1ccnc(NC(=O)CCc2c(C)nc3ncnn3c2C)c1	none
COc1ccc(CCNC(=O)c2cc3c(=O)n4cccc(C)c4nc3n(Cc3ccncc3)c2=N)cc1	CYP2C19 inh 90.4, CYP2C9 inhib 87.3 (no result: sEH inhibitor, sEH act)
CCc1ccccc1NC(=O)c1cc(C2CC2)on1	CYP2C9 act 2.4
O=C1CC(=C(c2ccccc2)c2ccccc2)C(=O)N1CCCCN1CCN(c2cccc(Cl)c2)CC1	CYP2C9 inhib 66
CCOc1ccc(N(CC(=O)NCc2ccccc2OC)S(C)(=O)=O)cc1	none
O=C(CN1CCN(C2CCCCC2)CC1)c1ccc2cc[nH]c2c1	none
CCOC(=O)C1CCCN(C(=O)CNC(=O)Cn2ccc3ccccc3c2=O)C1 (stereo not given)	none (no result: sEH inhibitor, sEH act)
CC(C)(C)c1ccc(-c2noc(CCC(=O)NCC3CCCO3)n2)cc1 (stereo not given)	CYP2C19 inh 64.7
CCC(C)(C)NC(=O)C(c1cccnc1)N(CCOC)C(=O)Cn1nnc2ccccc21 (stereo not given)	none
CCN(CC)S(=O)(=O)c1ccc(C)c(NC(=O)COC(=O)c2ccc(C)c(S(=O)(=O)N3CCOCC3)c2)c1	CYP2C19 inh 91.5, CYP2C9 inhib 95.7
c1csc(-c2noc(COc3ccc4c(c3)CCCC4)n2)c1	none
CCOC(=O)CC(=O)CSc1ncnc2c1oc1ccccc12	none
COc1ccc(C(=O)N2CCCC(c3nc(-c4ccc(OC)c(OC)c4)no3)C2)c(OC)c1 (stereo not given)	CYP2C9 inhib 61
Fc1ccc(Nc2ncnc3sc4c(c23)CCC4)cc1	CYP2C19 inh 88, CYP2C9 inhib 61
CC(=O)N1CCc2cc(S(=O)(=O)NCCC(=O)NCCc3ccc(C)cc3)ccc21	CYP2C9 inhib 58.8 (no result: sEH inhibitor, sEH act)
Cc1cc(=O)oc2cc(OCC(=O)N3CCc4ccccc4C3)ccc12	none (no result: sEH inhibitor, sEH act)
COc1ccc(CN(C(=O)CSc2nnc(-c3ccccc3C)o2)c2ccc(F)cc2)cc1	none (no result: CYP2C19 activ, CYP2C19 inh, CYP2C9 act, CYP2C9 inhib)
CC(NC(=O)CCSc1nc(-c2ccco2)cc(C(F)(F)F)n1)c1ccccc1 (stereo not given)	CYP2C19 inh 53
C=CCN=c1sc(C(=O)OC)cc(=O)n1CC=C	CYP2C19 inh 52
O=S(=O)(CCN(CCS(=O)(=O)C(F)(F)F)CC1CCCO1)C(F)(F)F (stereo not given)	none
CCOC(=O)C1CCCN(C(=S)Nc2ccc(C)cc2C)C1 (stereo not given)	CYP2C19 inh 84
O=C(CSc1nc2sc3c(c2c(=O)n1-c1ccccc1)CCCC3)NCc1ccco1	none
CCOc1ccc(C(CC(=O)O)NC(=O)c2ccco2)cc1 (stereo not given)	none (no result: CYP2C19 activ, CYP2C19 inh, CYP2C9 act, CYP2C9 inhib)
COc1ccccc1-n1c(CNC(=O)c2ccco2)nnc1SCC(=O)Nc1cc(C)ccc1C	CYP2C9 act 2
CCCN(CC1CC1)C(=O)CSc1nnc(-c2cc(-c3cccs3)nc3ccccc23)o1	CYP2C9 inhib 55
Cc1ccc(-c2noc(CN(C(=O)C(c3ccccc3)c3ccccc3)C(C)C)n2)cc1	CYP2C9 inhib 66
O=C(Nc1ccc2c(c1)OCO2)C(c1ccc(Cl)cc1)N1CCC2(CC1)OCCO2 (stereo not given)	CYP2C19 inh 52
CCCCCCNS(=O)(=O)c1ccc(Cl)s1	CYP2C19 inh 98.2, CYP2C9 inhib 85.9
CCOC(=O)c1oc2ccccc2c1N	CYP2C19 inh 87
CCOC(=O)C1=C(C)NC(=O)NC1c1ccc(N(CC)CC)cc1 (stereo not given)	CYP2C9 inhib 52.4 (no result: sEH inhibitor, sEH act)
O=C(NCCC1=CCCCC1)C1CCN(S(=O)(=O)c2cnc[nH]2)CC1	CYP2C19 inh 78, CYP2C9 inhib 96
Cc1ccc(Cl)cc1N1CCN(Cc2cc3c(cc2O)CCC3)CC1	none
CCC(CC)C1C(C#N)=C(N)Oc2cc(C)oc(=O)c21 (stereo not given)	CYP2C19 inh 96.1, CYP2C9 inhib 72.5
CCC(C)NS(=O)(=O)c1ccc(OCC(=O)N2CCCC2)cc1 (stereo not given)	none (no result: CYP2C19 activ, CYP2C19 inh, CYP2C9 act, CYP2C9 inhib)
COc1ccc(CCNC(=O)CCNS(=O)(=O)c2cccc3nonc23)cc1OC	CYP2C19 inh 72.5
O=C(c1ccccc1)c1cccc(NC(=O)c2ccc(Br)o2)c1	CYP2C19 inh 64, CYP2C9 inhib 95
CCCCN(CCCC)S(=O)(=O)c1ccc(N2CCCC2=O)c([N+](=O)[O-])c1	none (no result: CYP2C19 activ, CYP2C19 inh, CYP2C9 act, CYP2C9 inhib)
CCCCNC(=O)Cn1c(-c2ccc(OC)cc2)noc1=O	CYP2C19 inh 65.1
Cc1cc(C(=O)NNC(=S)NC(C)c2ccccc2)c2ccccc2n1 (stereo not given)	CYP2C9 inhib 55
O=C(NCc1ccc2c(c1)OCO2)c1cccnc1	CYP2C19 inh 59
CCOc1ccc(-c2cc(CCCC(=O)NCCc3ccc(OC)c(OC)c3OC)no2)cc1	CYP2C9 inhib 66
O=C(/C=C/Nc1cccc(F)c1)c1ccco1	none
Nc1c(C(=O)NCc2ccccc2)sc2nc(N3CCOCC3)c3c(c12)CCCC3	CYP2C9 inhib 86
CCOc1ccccc1NC(=O)NC1CCN(CC(=O)Nc2ccc3c(c2)OCCO3)CC1	CYP2C19 inh 59
COc1ccc(-c2nnc(N3CCC(C)CC3)c3ccccc23)cc1	none
CCc1cccc(NC(=O)c2ccc(Br)o2)c1	CYP2C19 inh 70
O=C(c1ccc(Cl)cc1Cl)c1ncc(C(F)(F)F)cc1Cl	CYP2C19 inh 53.0
CCC(=O)Nc1cccc(NC(=O)c2ccc3c(c2)OCCO3)c1	none (no result: sEH inhibitor, sEH act)
COc1ccc(NC(=O)CC2C(=O)N(CCc3ccccc3)C(=S)N2Cc2cccnc2)cc1 (stereo not given)	CYP2C19 inh 90, CYP2C9 inhib 92
CCC(=O)Nc1cccc(Br)c1	none
Fc1ccc(-c2ccnc3nc(N4CCOCC4)nn23)cc1	none
CCC(=O)c1cn(CC(=O)NCC2CCCO2)c2ccccc12 (stereo not given)	none (no result: sEH inhibitor, sEH act)
CN(c1ccc(C(=O)NCC2CCCO2)cc1)S(C)(=O)=O (stereo not given)	none
Cn1c(=O)[nH]c(=O)c2c1nc(NCc1ccccc1)n2CC(O)c1ccccc1 (stereo not given)	none
CCOC(=O)C1CN(S(=O)(=O)c2ccc(OC)cc2)c2cc(CC(=O)OC)ccc2O1 (stereo not given)	CYP2C19 inh 93
CCNC(=O)Cc1ccc(NS(=O)(=O)c2ccc(F)cc2)cc1	CYP2C9 inhib 52.6
CC(SC1CCCC1)C(=O)Nc1ccnn1C(C)C (stereo not given)	none
O=C(CN1CCN(c2ccc(Cl)cc2)CC1)Nc1ccc(F)c(F)c1	none
c1c2c(cc3sc(N4CCCCC4)nc13)OCO2	CYP2C19 inh 84 (no result: sEH inhibitor, sEH act)
CCCc1cc(C(=O)NNC(=S)NC(C)c2ccccc2)cs1 (stereo not given)	CYP2C19 inh 81
COc1ccc(C2(O)CCN(C(=O)NC3CCCCC3)CC2)cc1	none
O=C(NCc1ccc2c(c1)OCO2)Oc1ccccc1	CYP2C19 inh 74 (no result: sEH inhibitor, sEH act)
COC(=O)[C@@H]1[C@@H](C#N)C2(c3ccccc3-c3ccccc32)N(c2ccc(Cl)cc2)N1C#N	none (no result: CYP2C19 activ, CYP2C19 inh, CYP2C9 act, CYP2C9 inhib)
COc1cccc(NC(=O)Cc2cccs2)c1	CYP2C19 inh 51
CCNC(=O)COC(=O)/C=C/c1ccccc1[N+](=O)[O-]	none
C/C(=N\NC(=O)CSCc1cccc(Br)c1)c1ccc([N+](=O)[O-])cc1	none
